According to PubChem BioAssay AID623868 (Vanderbilt High Throughput Screening Facility, 2012):
Among all 2,100 compounds or so, about 760 (36%) were called active. A selection follows. Values without a mark were called inactive.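 The calls were made as follows: active = thallium-flux fluorescence traces judged by eye to show enhanced or reduced glutamate response, manual score 1 or -1, so both directions (some results past the limit were not filed as active); inactive = the rest, including fluorescent or raised-baseline compounds.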

Experiment: non-GIRK thallium flux modulation in mGlu8 cells, confirmation, counter-screen for GIRK activator project, cell-based, HEK-293 rmGlu8, no GIRK (AID 623868);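 also: extra codes mark interference with 3 for fluorescent and 4 for baseline rise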
Conditions: thallium flux fluorescence, at 10 µM, actives lie on both sides, codes: 1 enhancer, -1 blocker, 0 none, thallium stimulus containing EC20 glutamate

Compound	manual score
COc1cccc(CNc2nc3ccccc3n2CCN2CCCCC2)c1OC	0
CC1(C)Cc2ccccc2-c2nnc(SCC(=O)Nc3nc4ccccc4s3)n21	0
O=C1NC(=S)S/C1=C\c1ccc(SCc2ccccc2)o1	1 (active)
COc1ccccc1-n1cnnc1SCC(=O)c1cc(C)n(Cc2cccs2)c1C	0
CCN(C(=O)c1cc(Cl)ccc1OC)C1CCCCC1	0
O=C1CCC(/C=C/c2ccccc2)=NN1Cc1ccc(Cl)c(Cl)c1	0
CCOC(=O)N1CCN(C(=O)c2oc3ccc(S(=O)(=O)N4CC(C)CC(C)C4)cc3c2C)CC1 (stereo unspecified)	0
O=C(O)C1C2C=CC3(CN(C4CCCC4)C(=O)C13)O2 (stereo unspecified)	0
NC(=O)SCC(=O)Nc1ccc(Cl)cc1	0
CN(C(=O)c1cccnc1)c1nnc(-c2cnccn2)s1	0
CCN(CC)CC(O)COc1ccccc1C(=O)CCc1ccccc1 (stereo unspecified)	0
COc1ccc(-n2cc(-c3ccccc3)[nH]c2=S)cc1	1 (active)
CC12CC3CC(C)(C1)CC(C(=O)NC(=S)N1CCOCC1)(C3)C2	1 (active)
CC(Nc1nc(N2CCCCC2)nc2ccccc12)c1ccccc1 (stereo unspecified)	0
COc1ccc(CNc2nc(-c3cccnc3)nn2C(=O)c2ccco2)cc1	-1 (active)
COc1ccc(N(CC(=O)NC2CCCC2)C(=O)Cn2nnc(-c3ccc(C)cc3)n2)cc1	0
CCSc1nnc(NC(=O)c2nn(C(C)C)c(=O)c3ccccc23)s1	-0.5
O=c1c2c(nc3c(-c4cccc(Br)c4)c[nH]n13)CCCC2	0
CNC(=S)SCCOc1ccc(C)cc1	3
N#CC1=C(N)Oc2n[nH]c(-c3cccs3)c2C1c1ccoc1 (stereo unspecified)	0
S=c1[nH]c2cc(Cl)ccc2s1	1 (active)
C=C(C)CNC(=S)Nc1nc2c(cc1C(=O)OCC)CCCC2	1 (active)

Compound	manual score
Cc1cccc(/C=c2\s/c(=C\C(=O)C(C)(C)C)[nH]c2=O)c1	0
Cc1cc2nc(CCN(C(=S)NCC(C)C)C3CCCC3)[nH]c2cc1C	0
CCCC(=O)Nc1ccccc1N1CCN(C(=O)c2ccccc2)CC1	-1 (active)
CC1CC(C)CN(C(=S)Nc2ccc(SC(F)F)cc2)C1 (stereo unspecified)	0
Fc1ccc(NC(=S)NCc2ccccc2Cl)cc1	0
CCOC(=O)C1CCN(C(=O)NC23CC4CC(CC(C4)C2)C3)CC1	0
COc1ccc(S(=O)(=O)NCCC(=O)NC2CCCCCCC2)cc1	0
COc1ccc(C/C(C)=N/NC(=S)Nc2ccccc2)cc1	1 (active)
CCCCn1c(NC(=O)c2ccccc2Cl)c(C#N)c2nc3ccccc3nc21	0
O=C(NC(=S)Nc1nc2ccccc2s1)c1ccco1	1 (active)
N#Cc1nc(COc2ccccc2)oc1N1CCN(c2cccc(Cl)c2)CC1	0
CCOc1cc2[nH]c(=S)n(C(C)C)c(=O)c2cc1OCC	1 (active)
O=C(Nc1nnc(-c2ccc3c(c2)CCCC3)o1)c1ccc(Cl)cc1Cl	1 (active)
CCN(CC)CCN1C(=O)c2oc3ccccc3c(=O)c2C1c1ccccc1 (stereo unspecified)	0.5
Cc1cc(N2C(=O)C(O)=C(C(=O)c3ccc(C)o3)C2c2cccs2)no1 (stereo unspecified)	-1 (active)
CN(c1ccccc1C(=O)Nc1ccccc1C(=O)NCc1ccco1)S(C)(=O)=O	0
C=CCN(CC=C)C(=S)NC(=O)c1ccc(C)c(Br)c1	1 (active)
CC(C)N=c1scc(-c2cccs2)n1/N=C/c1ccc(O)c(O)c1O	0
O=C1Nc2cc(S(=O)(=O)N3CCCC3)ccc2N2CCCC12 (stereo unspecified)	0
O=C(Oc1ccccc1)c1cccc(COC(=O)c2cnccn2)c1	-1 (active)
Fc1ccc2nc(Nc3nc4c(F)cc(F)cc4s3)sc2c1	1 (active)
CCOC(=O)c1ccccc1NC(=O)CSc1nnc(COc2ccccc2C)n1C	-1 (active)

Compound	manual score
O=C(/C=C/c1ccc(Cl)cc1)NC(=S)NN1CCCCC1c1cccnc1 (stereo unspecified)	0
CCOc1ccc(C2=NNC(c3cccs3)=Nc3ccc(OC)cc32)cc1	0
CCC(=O)Nc1nc2ccc3nc(C)sc3c2s1	0
COC(=O)c1ccccc1NC(=O)Nc1cnccn1	0
S=c1[nH]ccn1-c1cccc(Cl)c1	0
C/C(=N\NC(=O)c1ccccc1)c1nc2ccccc2n1C	0
CCCCSc1nc(N)c(NC(=O)c2ccco2)c(=O)[nH]1	0
CCOC(=O)C1=C(CC)Nc2ccccc2N=C1NC(=O)c1ccc(S(=O)(=O)N(C)C)cc1	-0.5
Cc1ccc(C(=O)NNc2nc3ccccc3nc2C(F)(F)F)cc1	1 (active)
CCOC(=O)Cc1csc(NC(=S)NC(=O)c2ccccc2)n1	1 (active)
COc1ccc2[nH]c(C)c(C(=O)CN3CC(C)OC(C)C3)c2c1 (stereo unspecified)	0
Cc1ccc(NC(=S)N=Nc2c(O)n(C)c3ccc(S(=O)(=O)N4CCOCC4)cc23)cc1	1 (active)
CC1=CC(C)(C)n2c(O)c(N=NC(N)=S)c3cccc1c32	0.5
CC12CC3CC(C)(C1)CC(C(=O)NC(=S)N1CCCCC1)(C3)C2	1 (active)
S=C(Nc1ccccc1Cl)Nc1ccc(Cl)cc1Cl	1 (active)
CCC(=O)Oc1oc(-c2ccccc2)nc1C=Nc1ccccc1OC	-1 (active)
Cc1cccc(NC(=S)NNC(=O)c2csc3c2CCCC3)c1	1 (active)
Cc1cc(C)c2nc(NC(=O)c3cc(C)on3)sc2c1	1 (active)
Cc1cccc(-n2c(-c3csc(C(C)C)c3)n[nH]c2=S)c1	1 (active)
O=C(Nc1nnc(-c2ccccc2F)s1)C1CCCO1 (stereo unspecified)	0
Cc1cc(C)n(-c2ccc(C(=O)OCC(=O)Nc3ccc(Cl)c(S(=O)(=O)N(C)C)c3)cc2)n1	0
O=C(CSc1nc(-c2ccccc2)cc(C(F)(F)F)n1)NCCN1CCOCC1	0

Compound	manual score
CCCn1c(=O)c2ccccc2n2c(SCC(=O)N3CCc4ccccc4C3)nnc12	-1 (active)
O=C(NC(=S)N1CCCc2ccccc21)c1ccccc1	1 (active)
O=C(Oc1ccccc1C(=S)N1CCCCC1)c1cc([N+](=O)[O-])cc([N+](=O)[O-])c1	0
CCc1sc(NC(=O)CN2CCOCC2)nc1-c1ccccc1	-1 (active)
Cc1ccccc1NC(=S)c1nc2ccccc2[nH]1	1 (active)
CCCOc1cccc(-c2cc(-c3n[nH]c(=S)n3CC)c3ccccc3n2)c1	1 (active)
CCCCn1c(SCC(=O)/C(C#N)=C(\C)N)nc2ccccc2c1=O	1 (active)
O=C(c1ccccc1Oc1ccccc1)N1CCN(c2ccccc2)CC1	0
S=C(NCc1cccs1)Nc1cccc(Cl)c1	0
N#Cc1c(N)nc(SCc2ccccc2)c(C#N)c1-c1ccco1	0
CC1CCN(c2ccccc2NC(=S)NC(=O)c2ccco2)CC1	1 (active)
O=C(CN1CCN(Cc2ccccc2)CC1)Nc1cccc(C(F)(F)F)c1	0
CCCCn1c(CN(Cc2ccccc2)Cc2ccccc2)nc2c1c(=O)n(C)c(=O)n2C	0
CC(C)C(=O)Nc1ccccc1N1CCN(C(=O)c2ccccc2)CC1	-1 (active)
CCOc1ccccc1NC(=O)Nc1cccc(C(C)=O)c1	0
CC1CN(C2CC(C)(C)NC(C)(C)C2)CCC1=O (stereo unspecified)	0
COC(=O)NC(=S)Nc1ccc(Oc2ccc(Cl)cc2Cl)c(Cl)c1	1 (active)
COc1ccc2cc(C(=O)NCC(=O)O)sc(=O)c2c1OC	0
O=C(C1CCCN1S(=O)(=O)c1cccc2cccnc12)N1CCn2c1nc1ccccc12 (stereo unspecified)	0
Cc1ccc(C2CC2c2n[nH]c(=S)n2-c2ccc(C)cc2)cc1 (stereo unspecified)	1 (active)
COc1ccc(C2CC(c3ccc(Cl)c(Cl)c3)Nc3nc(N)nn32)cc1 (stereo unspecified)	0
O=C(NC(=S)N1CCCCC1)C12CC3CC(CC(C3)C1)C2	1 (active)

Compound	manual score
COc1ccc(C(OC(=O)c2cccs2)C(=O)NCC2CCCO2)cc1 (stereo unspecified)	0
CCC1=NN(C(=O)c2cccc(Br)c2)C(O)(c2ccc(Br)cc2)C1 (stereo unspecified)	1 (active)
CSc1ccc(S(=O)(=O)NCc2ccccc2Cl)cc1	0
NC(=O)SCC(=O)Nc1cccc(Cl)c1	0
O=C(CSc1nnc(-c2cccnc2)o1)OC1CCCCC1	-0.5
CC12CC3(C)CC(C)(C1)CC(C(=O)NC(=S)N1CCOCC1)(C2)C3	1 (active)
COc1ccc(NC(=O)NC(C)c2ccncc2)cc1OC (stereo unspecified)	0
CC1CN(S(=O)(=O)c2ccc(C(=O)Nc3nnc(-c4ccc5c(c4)CCCC5)o3)cc2)CC(C)O1 (stereo unspecified)	1 (active)
COC(=O)Nc1nnc(Cc2ccc(Cl)cc2)s1	0
CC1CCCCC1n1c(=S)[nH]c2ccccc2c1=O (stereo unspecified)	1 (active)
COc1cccc(/C=N/n2c(-c3cccs3)n[nH]c2=S)c1	1 (active)
Cc1ccc(-n2[nH]c(C)c(/C=N/c3ccccn3)c2=O)cc1	0.5
CC1Oc2ccccc2C=C1/C=N/NC(=O)c1ccccc1 (stereo unspecified)	0
O=C(CCc1nc(-c2ccccc2F)no1)NCCN1CCN(Cc2ccccc2)CC1	0
CN(C)CCNC(=O)c1cc2c(s1)-c1ccccc1OC2	0
CCCCn1c(SCc2nc(N)nc(Nc3ccccc3C)n2)nc2ccccc2c1=O	0
CCOC(=O)N1CCC(NC(=O)c2cnn3c2NC(c2ccco2)CC3C(F)(F)F)CC1 (stereo unspecified)	0
O=C(Nc1nnc(-c2ccccc2Cl)o1)c1ccc(S(=O)(=O)N2CCCCCC2)cc1	1 (active)
